# A collection of fitness landscapes (doi:10.1038/s41467-024-54723-y)
# The full ranking holds about 18,000 sequences; the median of “TetR repression strength (sort-seq, GFP reporter)” is about 0.23, and the highest 2% start at about 0.68. The entries come from a sample that favours the highest values as a whole.
# Molecular target: TetR (class B, Tn10) (UniProt P04483)
# Test: TetR repression strength (sort-seq, GFP reporter) (relative to tetO2 = 1); higher = stronger repression
# Details: E. coli
# In short: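 E. coli SIG10-MAX carried a low-copy plasmid library with eight randomized operator positions between a constitutive promoter and sfGFP, with TetR constitutively expressed. Cells grew 5 h at 37 °C in LB with 50 µg/mL chloramphenicol, then 10^6 cells were FACS-sorted into 13 fluorescence bins, each Illumina-sequenced. Repression strength is the top bin index plus one minus the read-weighted mean bin, divided by the wild-type operator value. Three independent transformations; variants with ≥30 reads in all replicates and CV ≤0.5 were averaged.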
# Sequence of TetR (class B, Tn10) (P04483 whole entry): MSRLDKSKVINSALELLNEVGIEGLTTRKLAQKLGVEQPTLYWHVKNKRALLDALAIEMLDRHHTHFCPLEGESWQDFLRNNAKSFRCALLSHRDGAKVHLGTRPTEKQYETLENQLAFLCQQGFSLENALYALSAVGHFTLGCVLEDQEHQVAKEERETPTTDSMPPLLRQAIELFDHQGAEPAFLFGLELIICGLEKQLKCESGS
row,Sequence,TetR repression strength
1,TCCCGGGAAGTTACGGAGA,0.707
2,TCCCACTTAGTAAGTGAGA,0.141
3,TCCCCAGGAGTGATAGAGA,0.339
4,TCCCTATGAGTTCGAGAGA,0.195
5,TCCCTTCTAGTCTAAGAGA,0.306
6,TCCCGGACAGTCGTCGAGA,0.892
7,TCCCTATCAGTGATGGAGA,0.999
8,TCCCGACAAGTGATAGAGA,0.642
9,TCCCAACCAGTCCCGGAGA,0.12
10,TCCCGCCAAGTCCCTGAGA,0.389
11,TCCCTTGAAGTATCGGAGA,0.146
12,TCCCATATAGTTAGCGAGA,0.247
13,TCCCGGCTAGTTAGCGAGA,0.485
14,TCCCCGTTAGTTTTGGAGA,0.104
15,TCCCAGGGAGTGCCGGAGA,0.19
16,TCCCGATCAGTGAGCGAGA,0.544
17,TCCCAGGAAGTCGTTGAGA,0
18,TCCCTAACAGTGAAAGAGA,0.575
19,TCCCCTGGAGTTTGGGAGA,0.286
20,TCCCCTCGAGTGTTTGAGA,0.92
21,TCCCATTGAGTTGCTGAGA,0.153
22,TCCCGCCGAGTTAAGGAGA,0.19
23,TCCCGATGAGTTGCTGAGA,0.124
24,TCCCATAGAGTGCGTGAGA,0.18
25,TCCCCTTAAGTTAATGAGA,0.515
26,TCCCCGAGAGTGAGGGAGA,0.129

row,Sequence,TetR repression strength
1,TCCCGGTTAGTAATTGAGA,0.345
2,TCCCGAGCAGTGAGAGAGA,0.689
3,TCCCAACTAGTCCTGGAGA,0.278
4,TCCCAGTGAGTGCTCGAGA,0.0229
5,TCCCTATGAGTGGCCGAGA,0.402
6,TCCCTGTAAGTCGTGGAGA,0.309
7,TCCCTATGAGTACCAGAGA,0.857
8,TCCCGGATAGTACTAGAGA,0.291
9,TCCCTAACAGTGAGTGAGA,0.514
10,TCCCTCGGAGTCTGTGAGA,0.215
11,TCCCACTGAGTGAGAGAGA,0.473
12,TCCCGTCTAGTGTTTGAGA,0.371
13,TCCCTATCAGTGCGTGAGA,0.546
14,TCCCAGTTAGTAATTGAGA,0.0467
15,TCCCTTATAGTGCCTGAGA,0.162
16,TCCCTATCAGTTGTGGAGA,0.726
17,TCCCTTGTAGTCTTGGAGA,0.287
18,TCCCCAGAAGTGGTAGAGA,0.255
19,TCCCCGAAAGTACAGGAGA,0.259
20,TCCCGATGAGTCAGTGAGA,0.38
21,TCCCGATGAGTTAGCGAGA,0.201
22,TCCCTATCAGTCCGAGAGA,0.324
23,TCCCGGTAAGTGATAGAGA,0.609
24,TCCCGCGGAGTCACTGAGA,0.415
25,TCCCATGGAGTTCGAGAGA,0.0732
26,TCCCGCGTAGTTAATGAGA,0.421

row,Sequence,TetR repression strength
1,TCCCTTTTAGTGCCTGAGA,0.325
2,TCCCTTTCAGTAGGGGAGA,0.194
3,TCCCCGTTAGTTAAGGAGA,0.149
4,TCCCTATTAGTTGGGGAGA,0.483
5,TCCCCTCAAGTCGAGGAGA,0.125
6,TCCCCCCGAGTACGTGAGA,0.839
7,TCCCAGCGAGTGACCGAGA,0.694
8,TCCCTATCAGTAATAGAGA,0.878
9,TCCCAAATAGTCGTGGAGA,0.415
10,TCCCCTAGAGTCGATGAGA,0.271
11,TCCCAAGGAGTGGGCGAGA,0.231
12,TCCCTATCAGTGAGAGAGA,0.948
13,TCCCCTTTAGTTCGGGAGA,0.339
14,TCCCCACAAGTGAGGGAGA,0.956
15,TCCCCGTCAGTGCGAGAGA,0.69
16,TCCCGGAGAGTTTCTGAGA,0.191
17,TCCCGTTCAGTCTCAGAGA,0.307
18,TCCCTCCTAGTGCGAGAGA,0.151
19,TCCCTCGTAGTGGGTGAGA,0.815
20,TCCCGTCTAGTTAGTGAGA,0.719
21,TCCCGATTAGTCTTTGAGA,0.0932
22,TCCCGCTTAGTTACGGAGA,1.2
23,TCCCGTCAAGTAATAGAGA,0.331
24,TCCCGATCAGTGACAGAGA,0.742
25,TCCCACCGAGTAGGCGAGA,0.166
26,TCCCTCGAAGTGATCGAGA,0.343

row,Sequence,TetR repression strength
1,TCCCGAGGAGTTGGCGAGA,0.14
2,TCCCTTGAAGTCAGTGAGA,0.236
3,TCCCTCAGAGTAAAGGAGA,0.218
4,TCCCGAGGAGTTAAGGAGA,0.295
5,TCCCTGTCAGTGAGCGAGA,0.341
6,TCCCAGCAAGTATGCGAGA,0.282
7,TCCCTTTGAGTGATTGAGA,0.263
8,TCCCTGCTAGTGGTGGAGA,0.404
9,TCCCACGCAGTGGGGGAGA,0.188
10,TCCCCTAGAGTGCAAGAGA,0.552
11,TCCCTGCAAGTGGAAGAGA,0.276
12,TCCCTAGGAGTACGAGAGA,1.01
13,TCCCTATCAGTTACTGAGA,0.698
14,TCCCGCTTAGTGTCAGAGA,0.634
15,TCCCCAAGAGTTTGGGAGA,0.217
16,TCCCTATCAGTGTCTGAGA,0.556
17,TCCCAGGAAGTCAGGGAGA,0.235
18,TCCCGTCTAGTACTCGAGA,0.262
19,TCCCTGTCAGTGAGAGAGA,0.444
20,TCCCCGGCAGTCGCAGAGA,0.207
21,TCCCGTTGAGTATATGAGA,0.229
22,TCCCTCATAGTGGGCGAGA,0.213
23,TCCCACCGAGTGATCGAGA,0.405
24,TCCCGGTGAGTGGACGAGA,0.496
25,TCCCGAGCAGTTATAGAGA,0.686
26,TCCCTCGTAGTCTGCGAGA,0.447

row,Sequence,TetR repression strength
1,TCCCTGTTAGTGGTCGAGA,0.187
2,TCCCCAAGAGTAGATGAGA,0.739
3,TCCCATCGAGTACTGGAGA,1.02
4,TCCCGTTTAGTATTTGAGA,0.713
5,TCCCTAATAGTGCTTGAGA,1.01
6,TCCCGCGGAGTCCTCGAGA,0.294
7,TCCCAATCAGTTGAAGAGA,0.279
8,TCCCAGTCAGTCCCAGAGA,0.365
9,TCCCATGGAGTGTTAGAGA,0.246
10,TCCCTATCAGTGACAGAGA,0.863
11,TCCCGGCAAGTTTTTGAGA,0.238
12,TCCCCAAGAGTAAATGAGA,0.368
13,TCCCGGTCAGTCTGTGAGA,0.287
14,TCCCGATCAGTGAACGAGA,0.628
15,TCCCCCACAGTTATAGAGA,0.524
16,TCCCTGTTAGTTGTAGAGA,0.271
17,TCCCTATCAGTGGGGGAGA,0.378
18,TCCCCCCGAGTGCTGGAGA,0.344
19,TCCCTCTAAGTAATAGAGA,0.472
20,TCCCATCTAGTTGGCGAGA,0.829
21,TCCCAGTTAGTCTTTGAGA,0.334
22,TCCCACTTAGTTGGGGAGA,0.201
23,TCCCTATCAGTGCTGGAGA,0.86
24,TCCCAATTAGTTTGAGAGA,0.313
25,TCCCGGGGAGTTCGGGAGA,0.307
26,TCCCCATTAGTGGAGGAGA,0.275
